A short description of experiment [1]: qHTS Assay for Identifying Gametocytocidal Compounds (AID 743244). Also: potency is read from the fitted curve at half-maximal effect.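 As to max response: actives lower the fluorescent signal which means gametocytes are killed.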 As to conditions: P. falciparum 3D7 stage III-V gametocytes, alamarBlue, 72 h; max response: hits give low values. The procedure, abridged: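 Fluorescence at Ex 525/Em 598 nm, recorded 24 h after alamarBlue addition, reports residual metabolic activity of 3D7 gametocytes (stages III–V) following 72 h compound exposure at 37 °C, 5% CO2.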
A general note: In qHTS, concentration-response curves come from the screen itself.

The nature of experiment [2]: qHTS assay for measurement of the activity of small molecule inhibitors on Zika virus induced Caspase-3 activity in human iPSC derived neural progenitor cells (hNPCs) (AID 1224857). Also: nearly all actives have a fitted effect of over 65% in size. As to conditions: hNPCs ZIKV-induced caspase-3/7, Caspase-Glo luminescence, 6 h; series mostly up to 45.7 µM. The procedure, abridged: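 Zika virus (2 FFU/cell) infection of human iPSC-derived NPCs, 6 h, following 1 h compound preincubation. Read-out: Caspase-Glo 3/7 luminescence.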

Results filed as inconclusive are left out. Where a call stands in place of a potency, no number is given. A number with no mark means an inactive call. Calls of active or inactive are those of the source. Calls follow the shape of the dose curve; as a rule, active = well fitted curve in the direction sought with a large enough effect; inconclusive = small, poorly fitted or top-dose-only effect, or another doubt; inactive = no such curve, though single readings can be large; an effect the other way counts as inactive or inconclusive.

In the case of `COc1ccc(/C=N/NC(=O)c2ccncc2)cc1OC`, the max response in experiment [1] is -3.84%. In addition, the Potency entry in experiment [2] was “inactive”.

As to `CCOC(=O)c1c(N)sc2c1CCN(Cc1ccccc1)C2`, in experiment [1], the Potency was 11.2 µM (active). Also, the Potency result in experiment [2] is “inactive”.

For `CC[C@H](c1ccc(O)cc1)[C@@H](CC)c1ccc(O)cc1`, the max response in experiment [1] is 11.9%. In addition, the Potency entry in experiment [2] is “inactive”.

For `C#C[C@]1(O)CC[C@H]2[C@@H]3[C@H](C)CC4=C(CCC(=O)C4)[C@H]3CC[C@@]21C`, in experiment [1], the max response was -5.37%. Also, the Potency result in experiment [2] was “inactive”.

For the compound `CCc1oc2ccccc2c1C(=O)c1cc(Br)c(O)c(Br)c1`, in experiment [1], the max response was -6.8%. Besides, in experiment [2], the Potency result is “inactive”.

Consider `COc1ccc2c(c1)c1c3n2CCN(C)C3=NCC1`, for which, in experiment [1], the max response was 18.4%. In experiment [2], the Potency entry was “inactive”.

With `C#C[C@]1(OC(C)=O)CC[C@H]2[C@@H]3CCC4=C/C(=N/O)CC[C@@H]4[C@H]3CC[C@@]21CC`, the max response in experiment [1] is -2.23%. Moreover, in experiment [2], the Potency result is “inactive”.

Regarding `CCN(CC)CCOc1ccccc1C(=O)CCc1ccccc1`, the max response in experiment [1] is -3.28%. In addition, in experiment [2], the Potency entry is “inactive”.

For `Nc1ccc(C(=O)NCC(=O)O)cc1`, in experiment [1], the max response is 6.7%. Moreover, the Potency result in experiment [2] was “inactive”.

Turning to `O=C(NC1CCN(CCc2c[nH]c3ccccc23)CC1)c1ccccc1`, in experiment [1], the max response was -6.9%. For the same compound, in experiment [2], the Potency result was “inactive”.

For the compound `O=C(Nc1ccc([N+](=O)[O-])cc1)Nc1ccc([N+](=O)[O-])cc1`, the max response in experiment [1] was 3.29%. Besides, the Potency entry in experiment [2] was “inactive”.

In the case of `CN1CCc2cccc3c2[C@H]1Cc1ccc(O)c(O)c1-3`, the Potency in experiment [1] is 3.98 µM (active). For the same compound, the Potency result in experiment [2] is “inactive”.

As for `CCCCC(CC)CN1CN(CC(CC)CCCC)CC(C)(N)C1` (stereo not given), the max response in experiment [1] is 4.3%. In addition, the Potency result in experiment [2] was “inactive”.

In the case of `CCOC(=O)c1ccc(N)cc1`, in experiment [1], the max response is 11.9%. Further, the Potency entry in experiment [2] was “inactive”.

Consider `CCCCCCCCCCCCSCCOCCO`, for which the max response in experiment [1] is 3.73%. Further, in experiment [2], the Potency entry was “inactive”.

Source of the values: PubChem BioAssay (NCATS).
